Experimental findings from publication PMC4336329 (PLoS ONE, 2015) are described below.

Molecules are shown by their SMILES. Hit rate of the full screen: of about 310,000 compounds, about 14,000 (4.5%) showed an effect of 50% or more. Effects have a minus sign here. The sample holds strong results, similar compounds and a random draw of the others, so the mix is not that of the screen.
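Further: peak tail current of the secondary pulse compared with the same well before compound.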

Sequence of human ether-à-go-go-related gene (hERG) potassium channel (Q12809 whole entry, looked up): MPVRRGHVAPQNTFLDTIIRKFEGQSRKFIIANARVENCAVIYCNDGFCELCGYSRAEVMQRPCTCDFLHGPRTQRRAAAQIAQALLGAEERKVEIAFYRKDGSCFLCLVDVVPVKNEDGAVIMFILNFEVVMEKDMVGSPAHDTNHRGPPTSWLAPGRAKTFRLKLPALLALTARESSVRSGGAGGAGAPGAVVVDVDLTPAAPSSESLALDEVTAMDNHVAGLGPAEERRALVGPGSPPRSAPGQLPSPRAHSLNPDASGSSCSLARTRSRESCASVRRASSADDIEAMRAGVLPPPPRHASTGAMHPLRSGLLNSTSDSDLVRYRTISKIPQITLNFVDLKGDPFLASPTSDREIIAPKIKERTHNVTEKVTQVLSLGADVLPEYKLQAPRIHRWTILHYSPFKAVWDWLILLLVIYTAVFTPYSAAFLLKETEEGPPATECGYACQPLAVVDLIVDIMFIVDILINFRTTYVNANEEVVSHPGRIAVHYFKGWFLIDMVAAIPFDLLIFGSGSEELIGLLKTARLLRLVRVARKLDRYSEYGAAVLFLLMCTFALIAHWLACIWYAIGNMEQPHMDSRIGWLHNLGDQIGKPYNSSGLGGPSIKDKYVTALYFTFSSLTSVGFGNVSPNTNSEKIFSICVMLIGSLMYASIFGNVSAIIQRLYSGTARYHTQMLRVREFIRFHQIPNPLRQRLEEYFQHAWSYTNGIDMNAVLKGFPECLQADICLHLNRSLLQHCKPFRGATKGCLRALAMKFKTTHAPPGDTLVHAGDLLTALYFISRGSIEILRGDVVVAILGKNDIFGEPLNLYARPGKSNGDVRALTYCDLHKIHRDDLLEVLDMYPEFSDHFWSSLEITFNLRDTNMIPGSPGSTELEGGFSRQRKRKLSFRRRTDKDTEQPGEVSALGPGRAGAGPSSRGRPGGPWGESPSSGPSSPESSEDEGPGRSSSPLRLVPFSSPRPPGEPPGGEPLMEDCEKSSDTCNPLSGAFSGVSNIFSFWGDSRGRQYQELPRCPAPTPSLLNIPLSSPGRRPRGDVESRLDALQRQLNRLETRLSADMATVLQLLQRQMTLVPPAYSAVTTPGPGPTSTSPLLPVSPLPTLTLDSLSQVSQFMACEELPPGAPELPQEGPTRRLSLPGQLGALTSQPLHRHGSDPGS

This assay has as its target human ether-à-go-go-related gene (hERG) potassium channel (human, UniProt Q12809). Nature of the assay: primary screen, population patch clamp on CHO cells stably expressing hERG; higher = less effect of the substance.
On to `COc1ccc(N2CCCC2)c(NC(=O)COc2ccccc2Cl)c1`, for which the “hERG current change (%, negative = inhibition) at 10uM” value is 14.8%.

In the case of `O=C(Cn1nnc(-c2ccccc2)n1)N1CCN(S(=O)(=O)c2ccc(Cl)cc2)CC1`, the “hERG current change (%, negative = inhibition) at 10uM” value was 3.96%.

Turning to `Fc1ccc(C2c3cccn3CCN2C(=S)Nc2cccc(F)c2)cc1` (centres unmarked), the “hERG current change (%, negative = inhibition) at 10uM” value was 6.02%.

As for `Cc1cc(SCC(=O)NN)c2cc(Br)ccc2n1`, the “hERG current change (%, negative = inhibition) at 10uM” value is -1.57%.

Consider `CCOc1ccc(NC(=O)C(=O)NCCN2CCN(C(=O)c3ccc(C)cc3)CC2)cc1`, for which the “hERG current change (%, negative = inhibition) at 10uM” value was -75.2%.

With `COc1cc(C(=O)OC(C)CN2CCCC2)cc(OC)c1OC.Cl` (centres unmarked), the “hERG current change (%, negative = inhibition) at 10uM” value stood at -12.2%.

On to `CCOC(=O)c1cc2c(=O)n3ccccc3nc2n(CCCOC)c1=NC(=O)c1ccncc1`, for which the “hERG current change (%, negative = inhibition) at 10uM” value is reported as -87.3%.

For the compound `Cc1noc(NS(=O)(=O)c2ccc(NC(=O)c3ccc(N(C)C)cc3)cc2)c1C`, the “hERG current change (%, negative = inhibition) at 10uM” value was 12.2%.

As to `O=C(NCC(=O)N1CCN(S(=O)(=O)c2ccccc2)CC1)c1ccc2ccccc2c1`, the “hERG current change (%, negative = inhibition) at 10uM” value is -53.5%.

As to `Cc1ccc(C(=O)N2CCCN(c3nc4cc5c(cc4cc3C#N)OCO5)CC2)cc1`, the “hERG current change (%, negative = inhibition) at 10uM” value was found to be -0.619%.

As to `O=C(NC(=S)NCCN1CCOCC1)c1ccc(Cl)cc1`, the “hERG current change (%, negative = inhibition) at 10uM” value stood at -13.2%.

As for `Cc1ccc(S(=O)(=O)N2CCC(n3nnc4cc(C)ccc43)CC2)cc1`, the “hERG current change (%, negative = inhibition) at 10uM” value amounted to -28.9%.

On to `Cc1oc(-c2ccccc2F)nc1CN1CCC(C(=O)NCCC2=CCCCC2)CC1`, for which the “hERG current change (%, negative = inhibition) at 10uM” value is listed as -71.8%.

Take `CCCCn1c(N)c(N(CCOC)C(=O)c2nn(CC)c(=O)c3ccccc23)c(=O)[nH]c1=O`: the “hERG current change (%, negative = inhibition) at 10uM” value is listed as 6.82%.

`CCn1c(SCC(=O)NC2CCCC2)nnc1-c1ccoc1C`: the “hERG current change (%, negative = inhibition) at 10uM” value came to 14%.

Take `CCN1CCN(c2cc(C)c3cc(NC(=S)N4CCOCC4)ccc3n2)CC1`: the “hERG current change (%, negative = inhibition) at 10uM” value was -23.4%.

For `COc1ccc(CCNC(=O)C(NS(=O)(=O)c2ccc3c(c2)CCN3C(C)=O)C(C)C)cc1OC` (centres unmarked), the “hERG current change (%, negative = inhibition) at 10uM” value is reported as 25.1%.

On to `O=C(NC1CCCCC1)N1CCN(c2ccc(Cl)cc2)CC1`, for which the “hERG current change (%, negative = inhibition) at 10uM” value is reported as -27.8%.

Consider `Cn1cccc1C(=O)OCc1csc(-c2ccccc2)n1`, for which the “hERG current change (%, negative = inhibition) at 10uM” value amounted to -20.9%.

As for `COCCN(C(=O)c1ccco1)c1nc(-c2ccccc2)cs1`, the “hERG current change (%, negative = inhibition) at 10uM” value is given as 4.36%.

With `N#Cc1ccc(C2=CC(=O)C[C@H](c3ccc4c(c3)OCO4)C2)cc1`, the “hERG current change (%, negative = inhibition) at 10uM” value is reported as -70%.

`Cc1cccc(OCC(=O)NCC(=O)N/N=C/c2ccc(N(C)C)cc2)c1`: the “hERG current change (%, negative = inhibition) at 10uM” value is given as 0.0886%.

On to `CCOCCCNCc1cn(-c2ccc(F)cc2F)nc1-c1ccccc1C`, for which the “hERG current change (%, negative = inhibition) at 10uM” value stood at -48%.

Turning to `Cc1ccccc1OCC(O)CN1C(=O)c2ccccc2C1=O` (centres unmarked), the “hERG current change (%, negative = inhibition) at 10uM” value is recorded as 4.28%.

As for `Oc1cccc(/C=N/c2c(-c3ccco3)nc3ccccn23)c1`, the “hERG current change (%, negative = inhibition) at 10uM” value is reported as 6.9%.

With `Cc1ccc(NC(=O)CSc2nnc(-c3cnccn3)n2C)cc1C`, the “hERG current change (%, negative = inhibition) at 10uM” value was -5.78%.

`COC(=O)Cn1c2ccc(C)cc2c2nc(C)sc21`: the “hERG current change (%, negative = inhibition) at 10uM” value is listed as -7.39%.

As to `Cc1nc2ncnn2c(N2CCC(C(=O)NC3CCCC3)CC2)c1Cc1ccccc1`, the “hERG current change (%, negative = inhibition) at 10uM” value is on record as -57.4%.

On to `CCOc1cc(/C=N/NC(=O)c2ccc(N(C)S(=O)(=O)c3ccccc3)cc2)ccc1OC`, for which the “hERG current change (%, negative = inhibition) at 10uM” value was -33%.

`O=C(NCCCN1CCCCC1)c1ccc2c(c1)NC(=O)c1ccccc1S2`: the “hERG current change (%, negative = inhibition) at 10uM” value is listed as -13.7%.

Regarding `CCCOc1ccc(CN(CCO)CCO)cc1[N+](=O)[O-].Cl`, the “hERG current change (%, negative = inhibition) at 10uM” value was -54.2%.

Take `COCCCNc1ccnc2c(Cl)cccc12`: the “hERG current change (%, negative = inhibition) at 10uM” value was -58.5%.

For the compound `O=C(NCc1ccccc1)/C(=C\c1ccccc1)NC(=O)c1ccco1`, the “hERG current change (%, negative = inhibition) at 10uM” value was determined as -21.7%.

For `Cc1ccc(SCCNC(=S)Nc2cc(C)ccc2C)cc1`, the “hERG current change (%, negative = inhibition) at 10uM” value is recorded as 4.34%.

As for `CC1CCN(C(=O)c2cccc(S(=O)(=O)N3CCN(c4ccccc4)CC3)c2)CC1`, the “hERG current change (%, negative = inhibition) at 10uM” value was 2.41%.

Regarding `CCN1CCN(CC(O)COc2cccc(OC)c2)CC1.Cl` (centres unmarked), the “hERG current change (%, negative = inhibition) at 10uM” value was 3.43%.

As to `O=C(C[n+]1cc(Br)cc(Br)c1)c1ccccc1.[Br-]`, the “hERG current change (%, negative = inhibition) at 10uM” value is listed as 8.53%.

Turning to `CCN(CC)S(=O)(=O)c1ccc(C)c(NC(=O)COC(=O)CNC(=O)c2ccc(C(C)(C)C)cc2)c1`, the “hERG current change (%, negative = inhibition) at 10uM” value came to 7.12%.

`Cc1ccc2nc(C3CCN(C(=O)NCc4ccccc4)CC3)[nH]c2c1`: the “hERG current change (%, negative = inhibition) at 10uM” value was -30%.

For the compound `Cc1cc(C)cc(NC(=O)CSc2nc(=O)n(CCCN3CCOCC3)c3c2CCCC3)c1`, the “hERG current change (%, negative = inhibition) at 10uM” value is -55.2%.

Turning to `CCOC(=O)COc1ccc(S(=O)(=O)N2CCN(c3ccccc3)CC2)cc1`, the “hERG current change (%, negative = inhibition) at 10uM” value is given as -39%.

`CCOc1ccc(C(=S)N2CCCC2)cc1`: the “hERG current change (%, negative = inhibition) at 10uM” value was found to be -7.78%.

As to `COc1cc(C(=O)NCCCc2nc3ccccc3n2Cc2cc(C)ccc2C)cc(OC)c1OC`, the “hERG current change (%, negative = inhibition) at 10uM” value was -33.6%.

For `COCCNC(=O)Cn1cnc2ccc(S(=O)(=O)N3CCC(C)CC3)cc2c1=O`, the “hERG current change (%, negative = inhibition) at 10uM” value was -15.1%.

For `CCN(CC)c1ccc(N)cc1S(=O)(=O)Nc1ccc(OC)cc1`, the “hERG current change (%, negative = inhibition) at 10uM” value is given as -4.91%.

As for `COc1cc(NS(C)(=O)=O)ccc1Nc1c2ccccc2nc2ccccc12.Cl`, the “hERG current change (%, negative = inhibition) at 10uM” value was -67.7%.

Consider `OCCC1CN(Cc2cccc3nccnc23)CCN1Cc1ccc(F)c(F)c1` (centres unmarked), for which the “hERG current change (%, negative = inhibition) at 10uM” value is on record as -56.4%.

With `[Cl-].[NH3+]CCCn1c(C(=O)c2ccc(Cl)cc2)c2ccc(C(F)(F)F)cc2[n+]1[O-]`, the “hERG current change (%, negative = inhibition) at 10uM” value was -79.2%.

On to `COc1ccccc1CN(C)C(=O)c1cc(-c2cc(OC)c(OC)c(OC)c2)nc2ccccc12`, for which the “hERG current change (%, negative = inhibition) at 10uM” value was 12.9%.

For the compound `COCCNc1oc(-c2ccc(C)cc2)nc1C#N`, the “hERG current change (%, negative = inhibition) at 10uM” value is on record as 8.26%.

Consider `ClC1(Cl)CC1CSc1nnc(-c2ccncc2)o1` (centres unmarked), for which the “hERG current change (%, negative = inhibition) at 10uM” value was determined as -16.3%.

For `CCc1ccc2[nH]c(C(=O)Nc3ccc4c(c3)OCO4)cc2c1`, the “hERG current change (%, negative = inhibition) at 10uM” value is recorded as 18.8%.

In the case of `CCCCN(CCCC)C(=O)CSc1nnc(-c2cc(OC)c(OC)c(OC)c2)o1`, the “hERG current change (%, negative = inhibition) at 10uM” value was -58.5%.

With `O=S(=O)(NCCN1CCCC1)c1ccc(Br)cc1`, the “hERG current change (%, negative = inhibition) at 10uM” value was -8.08%.

On to `CC(=O)Nc1sc(C)c(C)c1C(=O)OCC(=O)Nc1ccccc1`, for which the “hERG current change (%, negative = inhibition) at 10uM” value is recorded as 5.91%.

Consider `O=[N+]([O-])c1ccc(Cl)c(NC(=S)N2CCCC2)c1`, for which the “hERG current change (%, negative = inhibition) at 10uM” value came out at 5.47%.

Consider `Cc1cc(C)c(OCCCNCc2ccccc2)c(Br)c1.O=C(O)C(=O)O`, for which the “hERG current change (%, negative = inhibition) at 10uM” value is on record as -10.7%.

Consider `Cc1nn(C)c(C(=O)N/N=C/c2ccncc2)c1Cl`, for which the “hERG current change (%, negative = inhibition) at 10uM” value is listed as 7.35%.

As for `CC(=O)N1CCC(c2c[nH]c3ccccc23)CC1`, the “hERG current change (%, negative = inhibition) at 10uM” value is recorded as 5.87%.

Take `Br.Cn1c(=N)n(CC(=O)c2ccc(F)cc2)c2ccccc21`: the “hERG current change (%, negative = inhibition) at 10uM” value is on record as -23.2%.

For the compound `CCc1ccc(N2CC(O)=C(c3nc4ccccc4c(=O)[nH]3)C2=N)cc1`, the “hERG current change (%, negative = inhibition) at 10uM” value is given as 2.98%.

Regarding `Cc1ccc(C(C)C)c(OCCOCCN2CCNCC2)c1.O=C(O)C(=O)O`, the “hERG current change (%, negative = inhibition) at 10uM” value came to -3.95%.

On to `Cc1cccc(C)c1OCC(O)CNS(=O)(=O)c1ccccc1C(=O)N1CCCCC1` (centres unmarked), for which the “hERG current change (%, negative = inhibition) at 10uM” value is given as -10.9%.

Turning to `CCCN1C(=O)C(NS(=O)(=O)c2ccc(N)cc2)(C(F)(F)F)C(C(=O)OC)=C1C` (centres unmarked), the “hERG current change (%, negative = inhibition) at 10uM” value is recorded as 10.1%.

In the case of `O=C(NCc1ccon1)c1ccc(OC2CCN(CCc3ccccc3)CC2)cc1`, the “hERG current change (%, negative = inhibition) at 10uM” value is on record as -66.6%.
